In PubChem BioAssay (EPA / NIEHS):
Where “and” joins values, the source holds several entries; their conditions need not be identical. Equal values may be shown once. Calls of active or inactive are those of the source. How the source made its calls: active means hit-call score of the fitted dose curve at least 0.9, where 1 is the maximum; inactive means score below 0.9.

Read-out: Human Leukocyte Antigen - DR isotype (HLADR), HLA-DRA (gene 3122)
Experiment: BSK_3C_HLADR: BioMAP Diversity Plus: 3C Assay for Human Leukocyte Antigen - DR isotype (HLADR) Biomarker Activity (AID 2283019);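 on outcome: ELISA of cell-surface HLA-DR on HUVEC 24 h after dosing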
Details: primary human endothelial cells (HUVEC); actives raise or lower the signal
Summary of the method: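 Endothelial cells from human umbilical vein are treated with test chemical; after 24 h, HLA-DR levels are measured by ELISA. Data are fitted in both directions using DMSO as the baseline.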

SMILES | outcome | AC50
CC1(C)[C@H](C=C(Cl)Cl)[C@H]1C(=O)OCc1cccc(Oc2ccccc2)c1 | inactive | 
c1ccc(Sc2ccccc2)cc1 |  | 30.3 µM (active)
CC(C)(C)c1cccc(O)c1 | inactive | 
C=CC(=O)OCC(CO)(COC(=O)C=C)COC(=O)C=C |  | 0.135 µM (active)
C=C(F)C(=O)OC(C(F)(F)F)C(F)(F)F | inactive | 
C=C(C)C(=O)OCCC(F)(F)C(F)(F)C(F)(F)C(F)(F)C(F)(F)C(F)(F)C(F)(F)C(F)(F)F | inactive | 
CC(=O)c1ccc(C)cc1 | inactive | 
O=C(O)C(F)(F)C(F)(F)C(F)(F)C(F)(F)C(F)(F)C(F)(F)C(F)(F)C(F)F | inactive | 
O=C(O)C(F)(F)OC(F)(F)C(F)(F)OC(F)(F)C(F)(F)C(F)(F)C(F)(F)F | inactive | 
OCC(F)(OC(F)(F)C(F)(OC(F)(F)C(F)(F)C(F)(F)F)C(F)(F)F)C(F)(F)F (configuration not stated) |  | 2.65 µM (active) and 4.85 µM (active)
CC(C)Cc1ccc(C(C)C(=O)O)cc1 (configuration not stated) | inactive | 
O=S(=O)(O)C(F)(F)C(F)(F)OC(F)(F)C(F)(F)F | inactive | 
